Abeta yeast res – restores growth of yeast expressing A-beta42 peptide. yeast expressing A-beta42, growth rescue, OD600, 48 h; response scale: 0% DMSO, 100% iron-clioquinol control. Potency, µM (titrated, usually from 46.1 µM), actives largely listed as activators. AID 1347071. 0.063% of 410,000 active; further: potency means the concentration at half of the fitted maximal effect; nearly all actives have a fitted effect of over 55% in size
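Growth rescue measured by 600 nm absorbance after 48 h yeast culture at 30 C with compound. Values normalized between DMSO and an equimolar ferric chloride plus clioquinol control.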
FUS suppressor – FUS proteinopathy suppression in yeast | S. cerevisiae FUS-expressing, growth rescue, OD600, 24 h | Potency, µM (titrated, usually from 76.6 µM), hits mostly activators | 0.24% of 390,000 active | AID 1347120;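 further: potency means the concentration at half of the fitted maximal effect; plate controls were DMSO vehicle for no effect and reference control for full effect; nearly all actives have a fitted effect of over 55% in size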
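Absorbance at 600 nm, taken 24hr after compound addition, measured rescue of FUS-yeast growth at 30C. Induction used 2% galactose with seeding at OD 0.005. Controls: CP55940 from 92uM final, DMSO only.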
aSyn rescue – inhibitors of alpha-synuclein toxicity in yeast; Potency, µM (series often up to 46.1 µM), for the others: at the highest dose growth rescue (activation), usual class: activators; 0.14% of 370,000 active; Yeast expressing alpha-synuclein, growth rescue, BacTiter-Glo, 24 h; AID 652106; further: potency means the concentration at half of the fitted maximal effect; % of control where 0% means no effect; nearly all actives have a fitted effect of over 65% in size
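Screening used galactose-induced yeast with toxic alpha-synuclein levels, exposed to compound for 24 hr at 30 deg C. Cell growth, read with BacTiter-Glo luminescence, gave the measured signal.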
mIDH1 inhibitor – blocks human mutant IDH1 R132H enzyme; 0.093% of 390,000 active; Potency, µM (series often up to 76.6 µM), for inactives: at the highest dose activity change, negative = inhibition, actives largely listed as inhibitors; AID 602179; IDH1-R132H enzyme, NADPH consumption, diaphorase/resazurin fluorescence; further: potency means the concentration at half of the fitted maximal effect; on the % scale 0 is the no-effect control and ±100 the full control effect; nearly all actives have a fitted effect of over 65% in size
Target sequence (O75874 whole entry R132H, stated change not applied): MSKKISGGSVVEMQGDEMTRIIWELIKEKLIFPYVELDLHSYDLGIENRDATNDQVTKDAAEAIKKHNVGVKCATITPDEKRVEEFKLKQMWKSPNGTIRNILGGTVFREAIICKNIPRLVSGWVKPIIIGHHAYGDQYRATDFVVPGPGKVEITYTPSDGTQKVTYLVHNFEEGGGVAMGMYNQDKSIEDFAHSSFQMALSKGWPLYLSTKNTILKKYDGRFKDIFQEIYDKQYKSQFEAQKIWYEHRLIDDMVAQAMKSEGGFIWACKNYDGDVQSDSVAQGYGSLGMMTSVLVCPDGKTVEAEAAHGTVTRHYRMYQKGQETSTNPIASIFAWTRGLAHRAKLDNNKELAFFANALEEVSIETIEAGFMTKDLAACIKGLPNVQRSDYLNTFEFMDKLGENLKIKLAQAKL
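IDH1-R132H (0.5 ug/mL) preincubated 30 min with compound, then NADPH (0.016 mM) and alpha-KG (2 mM) added; 80 min at RT, pH 7.5. Remaining NADPH coupled via diaphorase/resazurin to fluorescence (540/590 nm); concentration-response curves normalized to no-enzyme control.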
LDHA inh – inhibitors of human lactate dehydrogenase A. P00338. 0.15% of 480,000 active. AID 1347041. activity change, % (values are at about 110 or 230 µM). purified LDHA, NADH/diaphorase-resazurin fluorescence; hits give low values; in the data active means activity change below about -30%; inconclusive means mostly about -25% to -30%;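 further: plate controls were DMSO wells for no effect and wells without enzyme for full effect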
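LDH5 2 nM; NADH 0.06 mM, pyruvate 0.2 mM; 200 mM Tris pH 7.4, EDTA, Tween-20; 5 min RT. Detection: diaphorase 0.133 mg/mL + resazurin 37 µM, fluorescence ex540/em590 at 0 and 20 min; normalized to enzyme-free and DMSO wells.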
TDP-43 yeast inh – rescues yeast growth from TDP-43 toxicity | Potency, µM (series often up to 46.1 µM), inactives show at the top dose growth rescue (activation), actives largely listed as activators | 1.8% of 410,000 active | TDP-43 expressing yeast growth rescue, BacTiter-Glo, 24 h | AID 652104; further: potency means the concentration at half of the fitted maximal effect; % of control where 0% means no effect; nearly all actives have a fitted effect of over 50% in size
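Luminescence from BacTiter-Glo reports growth of TDP-43-expressing yeast after 24 hr at 30 deg C with compound. Cells were raffinose-pregrown to mid-log, then seeded in galactose medium at OD600=0.02.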
Starred values were filed as active, the others as inactive; i = inactive; ? = inconclusive; . = no result shown; [ ] = another dose, or the depositor's remark. The list is not random: actives were taken first. Their share in the collection is about 2%. Unless noted, the call rests on the fitted dose curve; in most records, active means well fitted curve in the direction sought with a large enough effect; inconclusive means small, poorly fitted or top-dose-only effect, or another doubt; inactive means no such curve, though single readings can be large; an effect the other way counts as inactive or inconclusive.

SMILES	Abeta yeast res	FUS suppressor	aSyn rescue	mIDH1 inhibitor	LDHA inh	TDP-43 yeast inh
COc1ccccc1C(=O)OC(c1ccc(NC(=O)c2ccc(OC(F)F)cc2)cc1)(C(F)(F)F)C(F)(F)F	.	.	.	.	19	.
O=C(COc1ccc(Cl)cc1Cl)Nc1ccc2c(c1)CCN2C(=O)c1cccnc1	.	.	.	.	2	.
CCc1ccc2oc(-c3ccc(NC(C)=O)cc3)nc2c1	i	i	-31%	7%	-5	3.5µM*
Cc1ccc(Cl)cc1N1CCN(C(=O)c2cnn(C)c2C2CCN(C(=O)OC(C)(C)C)CC2)CC1	i	?	.	6%	3	22µM*
O=C(c1cccs1)N1CCN(c2cc(Cl)ccc2Cl)CC1	i	i	-12%	3%	-1	22µM*
C#CCOc1c(Cl)cc(/C=C2/C(=O)ON=C2C)cc1OC	i	i	-9%	1%	-1	16µM*
COc1ccc(NC(=O)c2c(NC(=O)COc3ccccc3)sc3c2CCC(C(C)(C)C)C3)cc1 (configuration not stated)	i	i	.	41%	-8	8%
CCOc1ccc(C(C)NC(=O)c2cc(C)ccc2C)cc1OCC (configuration not stated)	.	.	.	.	-4	.
CCOc1ccc(C2NC(=O)NC(CN3CCN(C(=O)OC(C)(C)C)CC3)=C2C(=O)OC)cc1 (configuration not stated)	.	.	.	.	2	.
Cc1ccc(C(=O)c2cn(Cc3cccc(F)c3)c3nc(C)ccc3c2=O)cc1	i	i	.	-8%	-2	14µM*
O=C(NCc1ccc(F)c(F)c1)c1cccc2c(-c3cccnc3)coc12	i	i	5%	.	0	13µM*
CC(C)(C)C(=O)C(Cc1ccccc1Cl)n1cncn1 (configuration not stated)	i	i	30%	0%	-6	7.1µM*
CCOC(=O)N(O)c1ccc(C=Cc2ccccc2)cc1	i	.	-2%	5%	6	14µM*
CCc1ccc2oc(=O)cc(CN3CCN(c4ccc(F)cc4)CC3)c2c1	i	i	5%	4%	2	19%
CCN1CCN(CCOc2ccccc2-c2ccccc2)CC1	i	i	1%	-3%	-34*	13%
Oc1cccc2c(N=Cc3ccc(F)c(F)c3)cccc12	.	.	.	.	46	.
CC(C)Oc1ccc(C(=O)OCC(=O)NC2CCCCCC2)cc1	i	i	1%	2%	-3	?
O=C1CCSC2(C(=O)N(Cc3ccc(F)cc3)c3ccccc32)N1c1ccccc1 (configuration not stated)	i	i	.	?	-4	?
COc1ccccc1-c1nc(-c2ccc(Br)cc2)no1	i	i	-9%	0%	-4	-10%
Cc1ccccc1-c1noc(-c2cc3c(COC(=O)C(C)C)cnc(C)c3oc2=O)n1	.	.	.	.	-2	.
CCCOc1ccc(CCC(=O)O)cc1	i	i	1%	5%	-1	14µM*
CCNC(=S)Nc1ccc2ncoc2c1	i	i	-6%	0%	0	.
Cc1cccc(NC(=S)N2CCC(c3nc4ccccc4o3)CC2)c1	16µM*	?	-4%	1%	4	-2%[0.397 µM]
COc1cc(C(O)c2nc(-c3cncnc3)cs2)ccc1F (configuration not stated)	i	i	0%	.	-6	?
O=C(NC(=S)Nc1ccccc1N1CCCCC1)c1ccco1	i	i	2%	4%	-1	35µM*
SMILES	Abeta yeast res	FUS suppressor	aSyn rescue	mIDH1 inhibitor	LDHA inh	TDP-43 yeast inh
NC(=S)NN=C(Cc1ccccc1)Cc1ccccc1	?	i	3%	2%	-3	16µM*
CCOC(=O)c1sc(-c2ccc(F)cc2)cc1N	i	i	-15%	6%	-9	19%
Cc1ccc(NC(=O)c2ccc(CSc3nnc(C)s3)cc2)c(C)c1	i	i	-1%	2%	-2	6%
CCOC(=O)C1=C(Nc2ccc(Cl)cc2)OCC1=O	i	i	-1%	0%	-9	11µM*
COc1ccc(NC(=O)c2cc(-c3cc(F)ccc3OC)n[nH]2)c(C)c1	i	i	-2%	.	-2	22µM*
CCOC(=O)c1sc(Nc2ccc(C(C)=O)cc2)nc1C(F)(F)F	.	.	.	.	0	.
COc1ccc(Nc2nnc(SCC3CCCCO3)s2)cc1 (configuration not stated)	i	i	-18%	4%	-1	11µM*
Cc1cc(C(=O)CN2C(=O)C3CC=CCC3C2=O)c(C)n1-c1ccccc1 (configuration not stated)	i	32µM*	?	6%	-2	-39%
O=C(/C=C/c1ccco1)NC(=S)Nc1cc(C(F)(F)F)ccc1N1CCOCC1	i	i	1%	-3%	4	-15%
O=C(Nc1cccc(C(F)(F)F)c1)C1Cc2c(-c3ccc(Cl)cc3)ccnc2O1 (configuration not stated)	i	i	?	.	-2	20µM*
CC1(C)N=C(SCc2ccc(F)cc2)c2ccccc2N1	i	i	.	7%	4	11µM*
COc1ccc(-n2sc3c(c2=S)-c2cc(OC)ccc2NC3(C)C)cc1	i	i	8%	1%	-4	17%
Cc1cccc(Cl)c1NC(=O)N1CCCN(c2nc3ccc(Cl)cc3s2)CC1	?	i	5%	-3%	1	20µM*
C=CCNC(=S)N1CCC2CC1c1c(Cl)cccc12 (configuration not stated)	?	i	12%	8%	-2	27%
CCc1ccc(-c2nc(CN3CCC(C(=O)NCc4ccc(F)cc4)CC3)c(C)o2)cc1	i	i	.	8%	0	2µM*
O=C(Nc1ccccc1Cl)C1CCCN(c2ncnc3c2nc2n3CCCCC2)C1 (configuration not stated)	i	i	4%	-5%	2	14µM*
O=C(C1=C(O)C(=O)N(c2ncccn2)C1c1ccc(Cl)cc1)c1ccco1 (configuration not stated)	i	32µM*	6%	14%	2	0%
O=C1CCCCCN1Sc1ccccc1	?	i	-19%	9%	-3	16µM*
CCC(C)Sc1ccc(-c2nc3ccccn3c2NCc2ccccc2)cc1OC (configuration not stated)	i	i	-47%	10%	7	-88%
COc1ccccc1NC(=O)c1cc2ccc3cccnc3c2[nH]1	i	?	.	22%	2	14µM*
CN(C)CCCNCc1ccccc1	.	.	.	.	-2	.
Cc1cccc(N2CCN(C(=O)c3cccs3)CC2)c1C	i	i	4%	7%	-2	5.6µM*
